This is a sample that favours compounds with a hit; in the whole collection about 2.9% have one here.
esBAF inh: SWI/SNF esBAF complex inhibition; mouse ES cells, Bmi1-luciferase knock-in reporter, 24 h; 100% = twice the neutral-well signal; reporter increase, % at 12.5 µM; 2% of 350,000 active; in the data active means activation above about 40%; inconclusive means no clear call, values can overlap the other calls;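 further: 0% = median of the plate's neutral control wells and 100% = double that signal; a rise in the Bmi1 reporter signal indicates esBAF inhibition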
Vif imaging: inhibitors of HIV Vif. HEK293T cells, Vif self-association by quenched fluorescence, imaging, 24 h. inhibition, % at 7.49 µM. 0.35% of 340,000 active. AID 602346; in the data active means inhibition above about 50%, passing the limit was not always enough; inconclusive means no clear call, values can overlap the other calls; inactive means below about 31%
MITF act: increases MITF-driven TRPM1 promoter luciferase signal | SK-MEL-5 TRPM1-promoter luciferase, 24 h; % of positive control, neutral wells = 0 | activation, % at 12.5 µM | 0.75% of 300,000 active | AID 588334;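 active means mean activation of at least 80% with every replicate also reaching 80%; inconclusive means mean reaches 80% but some replicate falls short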;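 further: 0% = neutral control wells and 100% = parthenolide positive control wells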
Wnt act: activators of Wnt/beta-catenin signaling; Wnt/beta-catenin reporter cell assay, activator, plate reader; activation, % at 9.35 µM; 1.2% of 300,000 active; in the data active means activation above about 30%, passing the limit was not always enough; inconclusive means no clear call, values can overlap the other calls;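 further: 0% = neutral control wells and 100% = positive control wells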
N-glyco inh: N-linked glycosylation inhibition; reporter increase, % at 12.5 µM; 0.23% of 360,000 active; D54 ERlucT glycosylation luciferase reporter, 24 h; percent of 100 nM tunicamycin response;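 active means mean luciferase reporter signal, scaled so untreated is 0 and the glycosylation-blocking control 100, at or above a set limit in every replicate; inconclusive means mean reaches the limit but not every replicate does; inactive means mean below the limit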;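 further: luciferase carries N-glycosylation sites so blocking glycosylation raises the light; 0% = median of neutral control wells and 100% = median of 100 nM tunicamycin wells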
PvdQ acylase: blocks Pseudomonas aeruginosa PvdQ acylase activity; purified PvdQ acylase, fluorescence plate reader; inhibition, % at 10 µM; 0.063% of 340,000 active; AID 488965; in the data active means inhibition above about 30%, passing the limit was not always enough; inconclusive means no clear call, values can overlap the other calls;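 further: 0% = vehicle neutral wells and 100% = reference inhibitor wells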
* marks the source's active call; other numbers are inactive results; ? = inconclusive; nt = no result given.

SMILES | esBAF inh | Vif imaging | MITF act | Wnt act | N-glyco inh | PvdQ acylase
C[C@H](CO)N1C[C@H](C)[C@@H](CN(C)Cc2ccc(Oc3ccccc3)cc2)Oc2ccc(NC(=O)CCN3CCOCC3)cc2C1=O | -7 | nt | nt | nt | nt | nt
COc1ccccc1-c1ccc(Nc2cccc(C(C)=O)c2)nn1 | 51* | -8 | 73 | 5 | 2 | -1
O=C(NC(=S)Nc1ccccn1)c1ccccc1 | 4 | -2 | 33 | 39* | -8 | -16
Fc1ccc(-c2nc(-c3cccs3)no2)cc1 | nt | -4 | 58 | -6 | -6 | -13
O=c1[nH]c(Cc2ccc(F)cc2)nc2scc(-c3ccc(F)cc3)c12 | 47* | -4 | 7 | 3 | -3 | -8
CC(C)NC(=O)Nc1ccc2c(c1)C(=O)N([C@@H](C)CO)C[C@@H](C)[C@@H](CN(C)S(=O)(=O)c1ccc(Cl)cc1)OCCCC[C@@H](C)O2 | 7 | nt | nt | nt | nt | nt
C[C@H]1CCCCO[C@H](CN(C)C(=O)NC2CCCCC2)[C@@H](C)CN([C@@H](C)CO)C(=O)c2cc(NC(=O)Cc3ccccc3)ccc2O1 | 14 | nt | nt | nt | nt | nt
C[C@@H]1CN([C@H](C)CO)C(=O)c2cc(NS(=O)(=O)c3ccccc3)ccc2O[C@H]1CN(C)C(=O)Nc1cccc2ccccc12 | 1 | nt | nt | nt | nt | nt
COc1cccc(C(=O)COc2ccc3c(C)c(Cc4ccccc4)c(=O)oc3c2)c1 | nt | -1 | 6 | -1 | 1 | 13
O=C(Nc1ccccc1)c1ccc(F)cc1F | 37 | 3 | 63 | 10 | 1 | 2
COc1ccc(N=C(C)C2=C(O)CSC2=O)cc1 | 31 | -16 | -6 | 16 | -2 | 44*
Clc1ccc(NCc2cccnc2)cc1 | -6 | -3 | -6 | 2 | 1 | -4
C[C@H](NC(=O)C[C@@H]1CC[C@@H]2[C@H](COC[C@H](O)CN2C(=O)Nc2ccccc2)O1)c1ccccc1 | 9 | nt | nt | nt | nt | nt
COc1ccc(-c2ccc3c(c2)[C@@H]2[C@@H](CCN2C(=O)CN2CCOCC2)[C@@H](CO)N3)cc1 | 49* | nt | nt | nt | nt | nt
Cc1ccc(CSc2ncn(-c3ccccc3)n2)cc1 | 20 | -4 | 58 | -3 | -1 | 3
Cc1ccc2nc(NC(=O)CCNS(=O)(=O)c3cccs3)sc2c1 | 70* | -4 | 46 | 12 | -4 | 13
CS(=O)(=O)Nc1cccc(-c2cnc3ccccc3n2)c1 | 32 | -12 | 98* | 15 | -2 | -10
C[C@H]1CCCCO[C@@H](CN(C)Cc2ccc(C(=O)O)cc2)[C@@H](C)CN([C@@H](C)CO)C(=O)c2cc(NC(=O)Nc3ccc(F)cc3)ccc2O1 | -14 | nt | nt | nt | nt | nt
Cc1nn(-c2ccccc2)c2sc(C(=O)NC3CC3)cc12 | 47* | -11 | nt | nt | -4 | 0
COc1cc(C)c2sc3ccccc3c(=O)c2c1NCCN(C)C | 2 | -6 | nt | -3 | 21 | nt
O=C(/C=C/c1ccco1)Nc1cccnc1Cl | 11 | -5 | nt | 36* | 0 | 15
CC(=O)c1cc2c(cc1NC(=O)c1ccc(Cl)cc1)OCCO2 | -1 | -3 | nt | -2 | 0 | -4
C=CCn1cccc(C(=O)Nc2ccc(SC)cc2)c1=O | 55* | -7 | 76 | 25 | -4 | -2
O=C(Nc1nc(=O)c2ccccc2s1)c1ccccc1 | nt | 0 | 23 | 39* | 1 | 1
Oc1ccc(-c2csc(-c3ccccc3)n2)cc1O | 60* | nt | 6 | 7 | 2 | -3
SMILES | esBAF inh | Vif imaging | MITF act | Wnt act | N-glyco inh | PvdQ acylase
O=C(c1cccnc1)N1C[C@@H]2[C@H](c3ccccc31)[C@H](CO)N2C(=O)C1CC1 | -2 | nt | nt | nt | nt | nt
CN(C)CCCNC(=O)[C@@H]1[C@@H](CO)[C@@H]2Cn3c(ccc(C4=CCCC4)c3=O)[C@H]1N2Cc1cocn1 | 2 | nt | nt | nt | nt | nt
Cc1cccc(NC(=O)c2sc3nc(-c4ccc(F)cc4)cn3c2C)n1 | 20 | -6 | 13 | nt | -9 | -15
Cn1nc(C(F)(F)F)c(/C=N/OCc2c(Cl)cccc2Cl)c1Cl | 0 | 5 | nt | nt | -2 | -5
Clc1nc(Nc2ccccc2)nc(Nc2ccccc2)n1 | ? | -6 | 21 | 49* | 3 | 3
Cc1ccc(C)c(N2CCN(c3cnn(-c4nc5ccccc5s4)c(=O)c3Cl)CC2)c1 | 6 | -2 | 29 | 29 | 114* | -6

Compound activity deposited in PubChem BioAssay by Broad Institute.
